Measured values taken from PubChem BioAssay AID651704 (Broad Institute, 2012).
Values joined by “and” are separate entries in the source; they are usually repeats but may differ in a detail not shown here. Equal values may be shown once. Hit rate of the full screen: of about 350,000 compounds, about 1,600 (0.46%) were called active.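 How the source made its calls: active means every replicate reaching a set inhibition limit, whatever the replicate mean (cut at about 25% in these data); inconclusive means mean inhibition reaches that limit but some replicates miss it; inactive means the rest.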 This excerpt belongs to a sample that is enriched for actives.

Biological target: Protein AF-9 (Homo sapiens) (UniProt P42568)
Sequence (P42568 whole entry, looked up): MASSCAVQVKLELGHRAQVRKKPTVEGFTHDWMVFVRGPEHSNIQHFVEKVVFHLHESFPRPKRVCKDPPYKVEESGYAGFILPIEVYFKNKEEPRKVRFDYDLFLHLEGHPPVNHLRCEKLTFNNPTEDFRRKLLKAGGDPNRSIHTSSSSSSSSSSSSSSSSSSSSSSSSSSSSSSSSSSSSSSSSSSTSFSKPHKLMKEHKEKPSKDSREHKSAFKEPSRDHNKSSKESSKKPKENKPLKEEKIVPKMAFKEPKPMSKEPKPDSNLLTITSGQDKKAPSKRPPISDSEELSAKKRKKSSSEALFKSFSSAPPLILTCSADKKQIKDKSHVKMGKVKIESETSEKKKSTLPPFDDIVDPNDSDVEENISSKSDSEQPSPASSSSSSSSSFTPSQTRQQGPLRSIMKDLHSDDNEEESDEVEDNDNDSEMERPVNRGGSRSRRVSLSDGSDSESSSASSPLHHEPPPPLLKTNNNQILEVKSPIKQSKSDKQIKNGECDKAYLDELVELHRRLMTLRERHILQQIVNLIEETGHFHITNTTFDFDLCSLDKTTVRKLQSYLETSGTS
Test: MLL-AF4/AF9 protein interaction blockers – biochemical, AlphaScreen, biotin-AF4 peptide, FLAG-AF9, single point, primary screen (AID 651704);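 further: 0% = plate neutral control median and 100% = total signal loss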
Conditions: biotin-AF4 peptide binding to FLAG-AF9, at 10 µM, stronger effect = higher value

Row | Structure (SMILES) | inhibition
1 | O=[N+]([O-])c1ccccc1Nc1ccc(O)cc1 | 28.1% (active)
2 | O=C(c1ccccn1)N1CC2(C1)[C@H](c1ccccc1)[C@H](CO)N2C(=O)C1CCCC1 | -1.83% (inactive)
3 | C[C@@H]1CN([C@H](C)CO)C(=O)Cc2cc(N(C)C)ccc2O[C@@H]1CN(C)Cc1ccccc1 | 3.48% (inactive)
4 | CCN(CC)c1ccc(/C=N/Nc2nc(C)cc(C)n2)c(O)c1 | 79.7% (active)
5 | C[C@H]1CN([C@@H](C)CO)C(=O)c2c(c3ccccc3n2C)-c2ccccc2CO[C@@H]1CN(C)Cc1ccc2c(c1)OCCN2C | 34.3% (active)
6 | O=C(Cc1c[nH]c2ccccc12)N/N=C/c1cccc(F)c1 | 2.76% (inactive)
7 | C[C@@H]1CCCCO[C@H](CN(C)C(=O)Nc2ccc3c(c2)OCO3)[C@@H](C)CN([C@@H](C)CO)C(=O)c2cc(NC(=O)CCC(F)(F)F)ccc2O1 | 7.93% (inactive)
8 | CN(Cc1ccccc1F)c1cc2c(c3c1ccn3C)C1CCC2O1 (centres undefined) | 28.6% (active)
9 | COc1ccc(/C=C/C(=O)OCC(=O)NCc2cccs2)cc1OC | 2.43% (inactive)
10 | N#C[C@@H]1[C@H](c2ccccc2-c2cccc(F)c2)[C@@H](CO)N1C(=O)C1CCCC1 | -0.992% (inactive)
11 | Cc1ccc(S(=O)(=O)N2CCCCC2)cc1NC(=O)c1cccnc1 | 2.47% (inactive)
12 | COc1ccccc1N(CC(=O)Nc1ccccc1C(=O)N1CCCC1)S(C)(=O)=O | 50.9% (active)
13 | COc1ccc(NC(=S)NCC2CCN(c3ccc(OC)cc3)C2)cc1 (centres undefined) | 28.9% (active)
14 | COc1ccc(C#Cc2ccc([C@@H]3[C@@H](CO)N4C(=O)CN(C(=O)c5ccc(F)cc5)C[C@@H]34)cc2)cc1 | -3.35% (inactive)
15 | COc1ccc2c3c([nH]c2c1)[C@H](CO)N(C(=O)Nc1ccc(F)cc1)CC31CCN(CC2CCOCC2)CC1 | 11% (inactive)
16 | COc1ccccc1NC(=O)Nc1nnc(Cc2ccc(F)cc2)s1 | 3.41% (inactive)
17 | COCC#Cc1ccc([C@@H]2[C@@H](CO)N3C(=O)CN(C(=O)C4CCOCC4)C[C@@H]23)cc1 | -0.906% (inactive)
18 | CN(C)c1ccc(C2N(C)C(=O)c3ccccc3N2C)cc1 (centres undefined) | 2.23% (inactive)
19 | Cc1ccc(Nc2ccccc2N)cc1 | 49% (active)
20 | C[C@@H]1CN([C@@H](C)CO)C(=O)c2cc(-c3cccnc3)cnc2O[C@@H]1CN(C)C(=O)C1CC1 | -2.51% (inactive)
21 | CO[C@@H]1CC[C@@H]2CCOc3ccc(C#N)cc3C(=O)N(C)C[C@@H](C)C(=O)N(C)C[C@@H]1O2 | 3.45% (inactive)
22 | N#C[C@@H]1[C@@H](c2ccccc2C2=CCCC2)[C@H](CO)N1C(=O)NC1CCCC1 | 2.11% (inactive)
23 | COc1ccc(C#Cc2ccc([C@H]3[C@H]4CN(C(=O)c5ccncc5)CC(=O)N4[C@H]3CO)cc2)cc1 | -4.11% (inactive)
24 | Cc1noc(C)c1COc1ccc(C(=O)NCCOc2ccccc2)cc1 | -1.51% (inactive)
25 | C[n+]1ccc(/C=C/c2c[nH]c3ccccc23)cc1 | 11.9% (inactive)

Row | Structure (SMILES) | inhibition
26 | C[C@@H]1CCCCO[C@H](CN(C)C(=O)C2CCCCC2)[C@@H](C)CN([C@@H](C)CO)C(=O)c2cc(NC(=O)Nc3ccccc3)ccc2O1 | 5.54% (inactive)
27 | COCCNC(=O)C[C@@H]1C[C@@H]2c3cc(NS(=O)(=O)c4ccccc4)ccc3O[C@@H]2[C@H](CO)O1 | -1.39% (inactive)
28 | C[C@@H]1CCCCO[C@H](CN(C)S(=O)(=O)c2cn(C)cn2)[C@@H](C)CN([C@@H](C)CO)C(=O)c2cc(NC(=O)CCC(F)(F)F)ccc2O1 | -0.444% (inactive)
29 | CCCCNC(=O)CN1C(=O)NC(Cc2ccccc2)(Cc2ccccc2)C1=O | 51% (active)
30 | CC=Cc1ccc2n(c1=O)C[C@H]1[C@H](CO)[C@@H](C(=O)NC3CCCC3)[C@@H]2N1C(=O)c1cnccn1 (mixture of isomers) | -3.71% (inactive)
31 | O=C(CN(c1ccccc1)S(=O)(=O)c1ccc(Cl)cc1)Nc1ccccc1C(=O)N1CCCC1 | 0.298% (inactive)
32 | COc1cc(CN2CC3(CN(S(=O)(=O)c4cn(C)cn4)C3)c3c(n(C)c4cc(OC)ccc34)[C@H]2CO)cc(OC)c1 | 12.6% (inactive)
33 | COC(=O)[C@H]1[C@H]2C[C@H]3c4[nH]c5ccccc5c4CCN3C[C@@H]2CC[C@@H]1O | 10.9% (inactive) and 1.82% (inactive)
34 | C[C@@H]1CN([C@@H](C)CO)C(=O)CCCn2nncc2CO[C@H]1CN(C)C(=O)CCCN(C)C | -5.71% (inactive)
35 | C[C@H](CO)N1C[C@H](C)[C@H](CN(C)CC2CCCCC2)OCCCC[C@H](C)Oc2ccc(NC(=O)c3ccncc3)cc2C1=O | -4.16% (inactive)
36 | COc1ccc(-n2nnnc2SCC(=O)c2ccc(OC)c(OC)c2)cc1 | -42.4% (inactive)
37 | C#CCOCCOCCOCCNc1nc(N2CCN(C(=O)[C@H](CCC(=O)O)n3cc(C(N)CO)nn3)CC2)nc(N2CCN(C(=O)[C@H](Cc3ccc(O)cc3)n3cc(C(N)[C@H](C)CC)nn3)CC2)n1 (some centres undefined) | 2.1% (inactive)
38 | COC(=O)c1c(C)oc(C)c1S(=O)(=O)NCc1ccc(Cl)cc1 | 28.9% (active)
39 | C[C@@H]1CN([C@@H](C)CO)C(=O)c2c(c3ccccc3n2C)-c2ccccc2CO[C@@H]1CN(C)Cc1cccc(C(=O)O)c1 | -2.44% (inactive)
40 | COc1ccc(S(=O)(=O)NC[C@@H]2CC[C@@H]3[C@@H](CN3Cc3cc(F)ccc3F)O2)cc1 | 17.9% (inactive)
41 | Cc1cccc(C)c1NC(=O)CNC(=O)c1ccc2c(c1)OCCO2 | -2.49% (inactive)
42 | Cc1ccc(Nc2nc(Cl)c(C=O)s2)cc1 | -4.45% (inactive)
43 | Cc1ccc(S(=O)(=O)N2C[C@@H](O)COC[C@@H]3O[C@H](CC(=O)NCc4ccc(Cl)c(Cl)c4)CC[C@H]32)cc1 | 0.126% (inactive)
44 | CC(=O)c1c(N2CCOCC2)nc(=S)n(-c2cc(C)ccc2C)c1C | 11.8% (inactive)
45 | COc1cccc(-c2ccc([C@@H]3[C@H]4CN(C(=O)c5cccnc5)CC(=O)N4[C@H]3CO)cc2)c1 | 0.197% (inactive)
46 | COc1cccc2sc3cc(NCC[C@@H]4CCCN4C)ccc3c(=O)c12 | 3.58% (inactive)
47 | C[C@@H]1CN([C@@H](C)CO)C(=O)c2cc(-c3ccc(F)cc3)cnc2O[C@@H]1CN(C)Cc1ccc(C(=O)O)cc1 | -2.45% (inactive)
48 | O=S(=O)(NC1CCCCC1N1CCN(c2ccccc2F)CC1)c1ccccc1 (centres undefined) | 5.55% (inactive)
49 | Cc1noc(C)c1NC(=O)N(C)C[C@@H]1OCCCC[C@@H](C)Oc2ccc(NC(=O)C3CCCCC3)cc2C(=O)N([C@@H](C)CO)C[C@H]1C | -0.114% (inactive)
50 | CN(C)C(=O)C[C@@H]1C[C@@H]2c3cc(NC(=O)C4CCOCC4)ccc3O[C@@H]2[C@@H](CO)O1 | -3.12% (inactive)

Row | Structure (SMILES) | inhibition
51 | CCC(=O)N1CC2(C1)[C@@H](c1ccc(-c3ccc(C#N)cc3)cc1)[C@H](CO)N2C(C)=O | -2.76% (inactive)
52 | O=S(=O)(NC1CCCCC1N1CCC(O)CC1)c1ccc(Cl)cc1 (centres undefined) | 3.3% (inactive)
53 | Cc1noc(C)c1NC(=O)Nc1ccc2c(c1)CC(=O)N([C@H](C)CO)C[C@@H](C)[C@@H](CN(C)S(=O)(=O)c1ccc(Cl)cc1)O2 | -0.675% (inactive)
54 | CCCC#Cc1ccc([C@H]2[C@H]3CN(C(=O)Nc4ccc(F)cc4)CC(=O)N3[C@H]2CO)cc1 | 0.647% (inactive)
55 | O=C(C1CCCC1)N1CC(=O)N2[C@H](C1)[C@@H](c1ccc(-c3cccnc3)cc1)[C@@H]2CO | -2.09% (inactive)
56 | CCCC#Cc1ccc([C@H]2[C@@H](CO)N3C(=O)CN(C(=O)c4ccncc4)C[C@H]23)cc1 | -2.78% (inactive)
57 | COc1ccccc1C#Cc1ccc([C@@H]2[C@H](CO)N3CCCCN(C(=O)C4CCCC4)C[C@@H]23)cc1 | 6.51% (inactive)
58 | CSC(=S)N/N=C/c1c[nH]c2ccccc12 | 33.1% (active)
59 | Cc1cc2c(cc1C)NC1(C[C@H]3CCC(=O)N4CC[C@@H](C1)[C@@H]34)C(=NC(C)(C)CC(C)(C)C)N2 (some centres undefined) | 54.9% (active)
60 | Cc1ccc(S(=O)(=O)N2CCN(C(=O)N3CCOCC3)CC2)c(C)c1 | -6.49% (inactive)
61 | C[C@@H]1CN([C@@H](C)CO)C(=O)c2cc(N(C)C)ccc2O[C@@H](C)CCCCO[C@H]1CN(C)Cc1ccncc1 | -1.22% (inactive)
62 | Cc1cc2oc(=O)cc(CN3CCN(Cc4ccccc4)CC3)c2cc1C | 2.48% (inactive)
63 | CN(Cc1c(F)cccc1Cl)C(=O)CNC(=O)c1ccc2c(c1)OCO2 | 34.1% (active)
64 | C/C(=N\NC(=O)c1ccccc1F)c1ccccn1 | -1.33% (inactive)
65 | COc1ccccc1-c1ccc([C@H]2[C@@H](CO)N(CC3CC3)C23CN(S(C)(=O)=O)C3)cc1 | 0.485% (inactive)
66 | CO[C@H]1CN(C)C(=O)c2cc(NS(=O)(=O)CC(F)(F)F)ccc2OC[C@H](C)N(C(=O)c2ccc3c(c2)OCO3)C[C@H]1C | -1.49% (inactive)
67 | C/C=C/c1ccc([C@@H]2[C@H](CO)N(CC3CCCC3)C23CN(C(=O)CC2CC2)C3)cc1 | 5.28% (inactive)
68 | O=C(NCCCN1CCOCC1)c1cc(-c2ccc(Cl)cc2)on1 | -5.39% (inactive)
69 | COc1ccc2c3c(n(C)c2c1)[C@H](CO)N(C(=O)Nc1cccc(F)c1)CC31CN(Cc2nccs2)C1 | 7.77% (inactive)
70 | O=C(c1ccc(F)cc1)n1c(=S)nc2ccccn21 | 37.5% (active)
71 | COc1ccc2c3c(n(C)c2c1)[C@H](CO)N(C(=O)Nc1c(C)noc1C)CC31CN(CC2CC2)C1 | 1.61% (inactive)
72 | C[C@@H]1CCCCO[C@@H](CN(C)Cc2ccncc2)[C@H](C)CN([C@H](C)CO)C(=O)c2cc(N(C)C)ccc2O1 | 1.48% (inactive)
73 | CCN(CC)CCOc1ccc2c(c1)C(=NNC(=O)c1ccccn1)c1cc(OCCN(CC)CC)ccc1-2 | 56.9% (active)
74 | O=C([C@H]1N[C@H]2c3ccc(-c4ccccc4)c(=O)n3C[C@H]2[C@@H]1CO)N1CCOCC1 | -1.96% (inactive)
